# From the supplement of paper PMC4466140
# Target: AgAbp1
# Assay: SPOT peptide array binding signal intensity (averaged, normalized) (arbitrary units (background-subtracted, floor 0; scale differs between SH3 domains)); higher = stronger binding of the SH3 domain to the peptide
# How it was run: (§1)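 Binding signal refers to normalized, background-subtracted spot intensity averaged over replicates, expressed in arbitrary units that differ between domains. GST-fused SH3 domains from four yeast species were incubated at 10 μg/ml overnight at 4°C on cellulose membranes of synthetic 15-mer peptides with cysteines replaced by serines. Bound protein was detected with anti-GST antibody, an HRP anti-mouse secondary and luminol, and quantified with Genespotter.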
row,Binder,SPOT peptide array binding signal intensity
1,HAPPLPPTAPPPPSL,≤ 0

# Target: AgBbc1
# Assay: as above
# How it was run: as §1
row,Binder,SPOT peptide array binding signal intensity
1,HAPPLPPTAPPPPSL,≤ 0

# Target: AgBem1-D1
# Assay: as above
# How it was run: as §1
row,Binder,SPOT peptide array binding signal intensity
1,HAPPLPPTAPPPPSL,≤ 0

# Target: AgBzz1-D1
# Assay: as above
# How it was run: as §1
row,Binder,SPOT peptide array binding signal intensity
1,HAPPLPPTAPPPPSL,≤ 0

# Target: AgBzz1-D2
# Assay: as above
# How it was run: as §1
row,Binder,SPOT peptide array binding signal intensity
1,HAPPLPPTAPPPPSL,≤ 0

# Target: AgCyk3
# Assay: as above
# How it was run: as §1
row,Binder,SPOT peptide array binding signal intensity
1,HAPPLPPTAPPPPSL,≤ 0

# Target: AgFus1
# Assay: as above
# How it was run: as §1
row,Binder,SPOT peptide array binding signal intensity
1,HAPPLPPTAPPPPSL,≤ 0

# Target: AgHof1
# Assay: as above
# How it was run: as §1
row,Binder,SPOT peptide array binding signal intensity
1,HAPPLPPTAPPPPSL,26.5

# Target: AgHse1
# Assay: as above
# How it was run: as §1
row,Binder,SPOT peptide array binding signal intensity
1,HAPPLPPTAPPPPSL,≤ 0

# Target: AgLsb1
# Assay: as above
# How it was run: as §1
row,Binder,SPOT peptide array binding signal intensity
1,HAPPLPPTAPPPPSL,≤ 0

# Target: AgLsb4
# Assay: as above
# How it was run: as §1
row,Binder,SPOT peptide array binding signal intensity
1,HAPPLPPTAPPPPSL,≤ 0

# Target: AgMyo5
# Assay: as above
# How it was run: as §1
row,Binder,SPOT peptide array binding signal intensity
1,HAPPLPPTAPPPPSL,2230

# Target: AgNbp2
# Assay: as above
# How it was run: as §1
row,Binder,SPOT peptide array binding signal intensity
1,HAPPLPPTAPPPPSL,≤ 0

# Target: AgRvs167
# Assay: as above
# How it was run: as §1
row,Binder,SPOT peptide array binding signal intensity
1,HAPPLPPTAPPPPSL,≤ 0

# Target: AgSho1
# Assay: as above
# How it was run: as §1
row,Binder,SPOT peptide array binding signal intensity
1,HAPPLPPTAPPPPSL,≤ 0

# Target: AgSla1-D1-D2
# Assay: as above
# How it was run: as §1
row,Binder,SPOT peptide array binding signal intensity
1,HAPPLPPTAPPPPSL,≤ 0

# Target: AgSla1-D3
# Assay: as above
# How it was run: as §1
row,Binder,SPOT peptide array binding signal intensity
1,HAPPLPPTAPPPPSL,≤ 0

# Target: CaAbp1-D1
# Assay: as above
# How it was run: as §1
row,Binder,SPOT peptide array binding signal intensity
1,HAPPLPPTAPPPPSL,≤ 0

# Target: CaAbp1-D2
# Assay: as above
# How it was run: as §1
row,Binder,SPOT peptide array binding signal intensity
1,HAPPLPPTAPPPPSL,2

# Target: CaBbc1
# Assay: as above
# How it was run: as §1
row,Binder,SPOT peptide array binding signal intensity
1,HAPPLPPTAPPPPSL,≤ 0

# Target: CaBem1-D1
# Assay: as above
# How it was run: as §1
row,Binder,SPOT peptide array binding signal intensity
1,HAPPLPPTAPPPPSL,≤ 0

# Target: CaBzz1-D1
# Assay: as above
# How it was run: as §1
row,Binder,SPOT peptide array binding signal intensity
1,HAPPLPPTAPPPPSL,2

# Target: CaBzz1-D2
# Assay: as above
# How it was run: as §1
row,Binder,SPOT peptide array binding signal intensity
1,HAPPLPPTAPPPPSL,6

# Target: CaCyk3
# Assay: as above
# How it was run: as §1
row,Binder,SPOT peptide array binding signal intensity
1,HAPPLPPTAPPPPSL,≤ 0

# Target: CaFus1
# Assay: as above
# How it was run: as §1
row,Binder,SPOT peptide array binding signal intensity
1,HAPPLPPTAPPPPSL,≤ 0

# Target: CaHof1
# Assay: as above
# How it was run: as §1
row,Binder,SPOT peptide array binding signal intensity
1,HAPPLPPTAPPPPSL,≤ 0

# Target: CaHse1
# Assay: as above
# How it was run: as §1
row,Binder,SPOT peptide array binding signal intensity
1,HAPPLPPTAPPPPSL,1.5

# Target: CaLsb1
# Assay: as above
# How it was run: as §1
row,Binder,SPOT peptide array binding signal intensity
1,HAPPLPPTAPPPPSL,≤ 0

# Target: CaLsb4
# Assay: as above
# How it was run: as §1
row,Binder,SPOT peptide array binding signal intensity
1,HAPPLPPTAPPPPSL,≤ 0

# Target: CaMyo5
# Assay: as above
# How it was run: as §1
row,Binder,SPOT peptide array binding signal intensity
1,HAPPLPPTAPPPPSL,792

# Target: CaNbp2
# Assay: as above
# How it was run: as §1
row,Binder,SPOT peptide array binding signal intensity
1,HAPPLPPTAPPPPSL,≤ 0

# Target: CaRvs167
# Assay: as above
# How it was run: as §1
row,Binder,SPOT peptide array binding signal intensity
1,HAPPLPPTAPPPPSL,≤ 0

# Target: CaRvs167-3
# Assay: as above
# How it was run: as §1
row,Binder,SPOT peptide array binding signal intensity
1,HAPPLPPTAPPPPSL,≤ 0

# Target: CaSho1
# Assay: as above
# How it was run: as §1
row,Binder,SPOT peptide array binding signal intensity
1,HAPPLPPTAPPPPSL,≤ 0

# Target: CaSla1-D1-D2
# Assay: as above
# How it was run: as §1
row,Binder,SPOT peptide array binding signal intensity
1,HAPPLPPTAPPPPSL,≤ 0

# Target: CaSla1-D3
# Assay: as above
# How it was run: as §1
row,Binder,SPOT peptide array binding signal intensity
1,HAPPLPPTAPPPPSL,≤ 0

# Target: ScAbp1
# Assay: as above
# How it was run: as §1
row,Binder,SPOT peptide array binding signal intensity
1,HAPPLPPTAPPPPSL,≤ 0

# Target: ScBbc1
# Assay: as above
# How it was run: as §1
row,Binder,SPOT peptide array binding signal intensity
1,HAPPLPPTAPPPPSL,≤ 0

# Target: ScBem1-D1
# Assay: as above
# How it was run: as §1
row,Binder,SPOT peptide array binding signal intensity
1,HAPPLPPTAPPPPSL,≤ 0

# Target: ScBzz1-D1
# Assay: as above
# How it was run: as §1
row,Binder,SPOT peptide array binding signal intensity
1,HAPPLPPTAPPPPSL,≤ 0

# Target: ScBzz1-D2
# Assay: as above
# How it was run: as §1
row,Binder,SPOT peptide array binding signal intensity
1,HAPPLPPTAPPPPSL,≤ 0

# Target: ScCyk3
# Assay: as above
# How it was run: as §1
row,Binder,SPOT peptide array binding signal intensity
1,HAPPLPPTAPPPPSL,≤ 0

# Target: ScFus1
# Assay: as above
# How it was run: as §1
row,Binder,SPOT peptide array binding signal intensity
1,HAPPLPPTAPPPPSL,≤ 0

# Target: ScHof1
# Assay: as above
# How it was run: as §1
row,Binder,SPOT peptide array binding signal intensity
1,HAPPLPPTAPPPPSL,40.5

# Target: ScHse1
# Assay: as above
# How it was run: as §1
row,Binder,SPOT peptide array binding signal intensity
1,HAPPLPPTAPPPPSL,≤ 0

# Target: ScLsb1
# Assay: as above
# How it was run: as §1
row,Binder,SPOT peptide array binding signal intensity
1,HAPPLPPTAPPPPSL,≤ 0

# Target: ScLsb2
# Assay: as above
# How it was run: as §1
row,Binder,SPOT peptide array binding signal intensity
1,HAPPLPPTAPPPPSL,≤ 0

# Target: ScLsb3
# Assay: as above
# How it was run: as §1
row,Binder,SPOT peptide array binding signal intensity
1,HAPPLPPTAPPPPSL,≤ 0

# Target: ScLsb4
# Assay: as above
# How it was run: as §1
row,Binder,SPOT peptide array binding signal intensity
1,HAPPLPPTAPPPPSL,≤ 0

# Target: ScMyo3
# Assay: as above
# How it was run: as §1
row,Binder,SPOT peptide array binding signal intensity
1,HAPPLPPTAPPPPSL,1750

# Target: ScMyo5
# Assay: as above
# How it was run: as §1
row,Binder,SPOT peptide array binding signal intensity
1,HAPPLPPTAPPPPSL,2000

# Target: ScNbp2
# Assay: as above
# How it was run: as §1
row,Binder,SPOT peptide array binding signal intensity
1,HAPPLPPTAPPPPSL,≤ 0

# Target: ScPex13
# Assay: as above
# How it was run: as §1
row,Binder,SPOT peptide array binding signal intensity
1,HAPPLPPTAPPPPSL,≤ 0

# Target: ScRvs167
# Assay: as above
# How it was run: as §1
row,Binder,SPOT peptide array binding signal intensity
1,HAPPLPPTAPPPPSL,≤ 0

# Target: ScSho1
# Assay: as above
# How it was run: as §1
row,Binder,SPOT peptide array binding signal intensity
1,HAPPLPPTAPPPPSL,≤ 0

# Target: ScSla1-D1-D2
# Assay: as above
# How it was run: as §1
row,Binder,SPOT peptide array binding signal intensity
1,HAPPLPPTAPPPPSL,≤ 0

# Target: ScSla1-D3
# Assay: as above
# How it was run: as §1
row,Binder,SPOT peptide array binding signal intensity
1,HAPPLPPTAPPPPSL,1.75

# Target: SpAbp1-D1
# Assay: as above
# How it was run: as §1
row,Binder,SPOT peptide array binding signal intensity
1,HAPPLPPTAPPPPSL,≤ 0

# Target: SpBbc1
# Assay: as above
# How it was run: as §1
row,Binder,SPOT peptide array binding signal intensity
1,HAPPLPPTAPPPPSL,1.5

# Target: SpBzz1-D1
# Assay: as above
# How it was run: as §1
row,Binder,SPOT peptide array binding signal intensity
1,HAPPLPPTAPPPPSL,148

# Target: SpBzz1-D2
# Assay: as above
# How it was run: as §1
row,Binder,SPOT peptide array binding signal intensity
1,HAPPLPPTAPPPPSL,≤ 0

# Target: SpCyk3
# Assay: as above
# How it was run: as §1
row,Binder,SPOT peptide array binding signal intensity
1,HAPPLPPTAPPPPSL,≤ 0

# Target: SpHof1
# Assay: as above
# How it was run: as §1
row,Binder,SPOT peptide array binding signal intensity
1,HAPPLPPTAPPPPSL,≤ 0

# Target: SpHof1-2
# Assay: as above
# How it was run: as §1
row,Binder,SPOT peptide array binding signal intensity
1,HAPPLPPTAPPPPSL,≤ 0

# Target: SpHof1-3
# Assay: as above
# How it was run: as §1
row,Binder,SPOT peptide array binding signal intensity
1,HAPPLPPTAPPPPSL,≤ 0

# Target: SpHse1
# Assay: as above
# How it was run: as §1
row,Binder,SPOT peptide array binding signal intensity
1,HAPPLPPTAPPPPSL,≤ 0

# Target: SpLsb1
# Assay: as above
# How it was run: as §1
row,Binder,SPOT peptide array binding signal intensity
1,HAPPLPPTAPPPPSL,≤ 0

# Target: SpLsb4
# Assay: as above
# How it was run: as §1
row,Binder,SPOT peptide array binding signal intensity
1,HAPPLPPTAPPPPSL,≤ 0

# Target: SpMyo1
# Assay: as above
# How it was run: as §1
row,Binder,SPOT peptide array binding signal intensity
1,HAPPLPPTAPPPPSL,1320

# Target: SpNbp2
# Assay: as above
# How it was run: as §1
row,Binder,SPOT peptide array binding signal intensity
1,HAPPLPPTAPPPPSL,≤ 0

# Target: SpPex13
# Assay: as above
# How it was run: as §1
row,Binder,SPOT peptide array binding signal intensity
1,HAPPLPPTAPPPPSL,≤ 0

# Target: SpRvs167
# Assay: as above
# How it was run: as §1
row,Binder,SPOT peptide array binding signal intensity
1,HAPPLPPTAPPPPSL,2.67

# Target: SpSla1-D1-D2
# Assay: as above
# How it was run: as §1
row,Binder,SPOT peptide array binding signal intensity
1,HAPPLPPTAPPPPSL,7

# Target: SpSla1-D3
# Assay: as above
# How it was run: as §1
row,Binder,SPOT peptide array binding signal intensity
1,HAPPLPPTAPPPPSL,≤ 0
